In the supplement of paper PMC9399229:
Where a name gives a salt, the structure may show the parent alone. In all, about 1,900 compounds were measured (“relative cell viability (CellTiter-Glo), compound plus cabozantinib, relative to the cabozantinib arm (arm median 1.05; reference not stated)”: median about 1.1, lowest 2% from about 0.15 on). The list comes from a sample in which the lowest values are over-represented; it also holds similar structures and randomly drawn compounds.

These molecules were tested on Hep3B (assay: relative cell viability (CellTiter-Glo), compound plus cabozantinib, relative to the cabozantinib arm (arm median 1.05; reference not stated) (fraction); higher = more viable cells (less growth inhibition)). Conditions: cabozantinib 2 µM; 4 days.

Compound	relative cell viability
COCC[n+]1c2c(n(Cc3cnccn3)c1C)C(=O)c1ccccc1C2=O [YM155 (Sepantronium Bromide)]	0.129
O=C(c1cncc(Br)c1)N1CCC(N2CCCC2)CC1	1.16
COc1cc2c(cc1O)CC[C@@H]1[C@@H]2CC[C@]2(C)[C@@H](O)CC[C@@H]12 [2-Methoxyestradiol (2-MeOE2)]	1.06
CCCCCCCCCCCCCCCCO [1-Hexadecanol]	1.14
C[C@@H](Nc1cc(F)cc(F)c1)c1cc(C(=O)N(C)C)cc2c(=O)cc(N3CCOCC3)oc12	0.998
CCN(CC)CCNC(=O)c1ccc(N)cc1 [Procainamide HCl]	0.947
COc1ccc(Cn2ccc3ccc(C(=O)NO)cc32)cc1	0.91
CCN(CC)Cc1ccc2cc(COC(=O)Nc3ccc(C(=O)NO)cc3)ccc2c1 [Givinostat (ITF2357)]	0.109
CN(C)C(=S)NN=C(c1ccccn1)c1ccccn1	0.15
COc1cc(NC(=O)c2ccccn2)ccc1Cl	1.05
CCOC(=O)[C@H](CCc1ccccc1)N[C@@H](C)C(=O)N1CCC[C@H]1C(=O)O [Enalapril Maleate]	1.15
CC#CC(=O)N1CC[C@@H](n2c(=O)n(-c3ccc(Oc4ccccc4)cc3)c3c(N)ncnc32)C1	1.07
COC(=O)CC[C@H](NC(=O)[C@H](CC(=O)OC)NC(=O)OCc1ccccc1)C(=O)N[C@H](C(=O)N[C@@H](CC(=O)OC)C(=O)CF)C(C)C	1.09
CCCCC(=O)N(Cc1ccc(-c2ccccc2-c2nnn[nH]2)cc1)[C@H](C(=O)O)C(C)C [Valsartan]	1.2
COc1ccc(-c2nc(N3CCOCC3)c3sc(CN(C)c4ncc(C(=O)NO)cn4)cc3n2)cn1	0.181
Cn1cnc2c(F)c(Nc3ccc(Br)cc3Cl)c(C(=O)NOCCO)cc21 [Selumetinib (AZD6244)]	0.616
COc1cc(N2CCC(N3CCN(C)CC3)CC2)ccc1Nc1ncnc(Nc2ccccc2S(=O)(=O)C(C)C)n1	1.09
Cc1cc(Nc2ncc(Cl)c(Nc3ccccc3S(=O)(=O)C(C)C)n2)c(OC(C)C)cc1C1CCNCC1	0.122
NC(=S)N/N=C/c1ncccc1N [Triapine]	1.02
CC(=O)Nc1nc2c(Oc3cc(-c4ccc(C(F)(F)F)cc4)ncn3)cccc2s1	1.04
CN[C@H]1CN(c2ccc3c(=O)c(C(=O)O)cn(-c4nccs4)c3n2)C[C@@H]1OC [Voreloxin (SNS-595)]	0.968
CC/C(=C(\c1ccc(O)cc1)c1ccc(OCCNC)cc1)c1ccccc1 [Endoxifen HCl]	1.15
Oc1cc(O)c(Cl)cn1 [Gimeracil]	1
CNC(CC(=O)O)C(=O)O [NMDA (N-Methyl-D-aspartic acid)]	1.15
CO[C@H]1/C=C/O[C@@]2(C)Oc3c(C)c(O)c4c(O)c(c5c(nc6cc(C)ccn65)c4c3C2=O)NC(=O)/C(C)=C\C=C\[C@H](C)[C@H](O)[C@@H](C)[C@@H](O)[C@@H](C)[C@H](OC(C)=O)[C@@H]1C [Rifaximin]	0.91

Compound	relative cell viability
C=CCc1cc(OC)c(O)c(C(=O)NCCO)c1 [Alibendol]	0.982
CC1(C)CC[C@]2(C(=O)O)CC[C@]3(C)C(=CC[C@@H]4[C@@]5(C)CC[C@H](O)C(C)(C)[C@@H]5CC[C@]43C)[C@@H]2C1 [Oleanolic Acid]	1.14
C=C1C(=O)[C@]23[C@H](O)[C@H]1CC[C@H]2[C@@]12CO[C@]3(O)[C@@H](O)[C@@H]1C(C)(C)CC[C@@H]2O [Oridonin]	1.11
Cc1csc(-c2nnc(Nc3ccc(Oc4ncccc4-c4ccnc(N)n4)cc3)c3ccccc23)c1	1
CCCNC(=O)Nc1ccc(Oc2ncnc3cc(OC)c(OC)cc23)cc1Cl	1.14
CCOc1cc2ncc(C#N)c(Nc3ccc(F)c(Cl)c3)c2cc1NC(=O)/C=C/CN(C)C [Pelitinib (EKB-569)]	0.9
CC(=O)C1=C(O)C=C2Oc3c(C(C)=O)c(O)c(C)c(O)c3C2(C)C1=O (single isomer, unassigned; (+)) [(+)-Usniacin]	1.11
C[C@H]1Oc2cc(cnc2N)-c2c(nn(C)c2C#N)CN(C)C(=O)c2ccc(F)cc21	1.14
C[C@@H](O)[C@H]1C(=O)N2C(C(=O)O)=C(S[C@@H]3CN[C@H](C(=O)N(C)C)C3)[C@H](C)[C@H]12 [Meropenem]	1.17
CC[C@@]1(O)C(=O)OCc2c1cc1n(c2=O)Cc2cc3cc(O)ccc3nc2-1 [(S)-10-Hydroxycamptothecin]	0.137
CC[C@@]1(O)C(=O)OCc2c1cc1n(c2=O)Cc2cc3c(CN(C)C)c(O)ccc3nc2-1 [Topotecan HCl]	0.556
CCc1c2c(nc3ccc(O)cc13)-c1cc3c(c(=O)n1C2)COC(=O)[C@]3(O)CC	0.176
CC(C)(C(=O)NCC(F)(F)C(F)(F)F)C(=O)N[C@@H]1C(=O)Nc2ccccc2-c2ccccc21	1.04
C[C@]12C=CC(=O)N[C@@H]1CC[C@@H]1[C@@H]2CC[C@]2(C)[C@@H](C(=O)Nc3cc(C(F)(F)F)ccc3C(F)(F)F)CC[C@@H]12 [Dutasteride]	1.12
O=C(COc1ccc(C(=O)c2ccccc2)cc1)NC1CCN(Cc2ccccc2)CC1 [AdipoRon]	1.06
Cc1[nH]nc2ccc(-c3cncc(OC[C@@H](N)Cc4ccccc4)c3)cc12	0.11
O=C(O)Cc1cc(I)c(Oc2ccc(O)c(I)c2)c(I)c1 [Tiratricol]	0.888
CSc1nc2cc(Cl)c(Oc3cccc(Cl)c3Cl)cc2[nH]1 [Triclabendazole]	1.14
O=C(/C=C\n1cnc(-c2cc(C(F)(F)F)cc(C(F)(F)F)c2)n1)N1CC(F)(F)C1	0.32
CC12CC3CC(C)(C1)CC(N)(C3)C2 [Memantine HCl]	1.1
O=C(/C=C/c1cccc(S(=O)(=O)Nc2ccccc2)c1)NO [Belinostat (PXD101)]	0.149
O=C(C=Cc1ccccc1)NC(NC(=S)Nc1ccc(Cl)cc1)C(Cl)(Cl)Cl (centres undefined)	1.14
Cn1cc(/C=C/C(=O)c2cccc(F)c2)cc1/C=C/C(=O)NO	1.19
COC(=O)N[C@H](C(=O)N[C@@H](Cc1ccccc1)[C@@H](O)CN(Cc1ccc(-c2ccccn2)cc1)NC(=O)[C@@H](NC(=O)OC)C(C)(C)C)C(C)(C)C [Atazanavir Sulfate]	0.969
Fc1cc(-c2cccc3ncc(-c4cnn(C5CCNCC5)c4)nc23)cc(F)c1CN1CCOCC1	1.11

Compound	relative cell viability
CCOC(=O)C1=C(C)NC(C)=C(C(=O)OC)C1c1cccc(Cl)c1Cl (centres undefined) [Felodipine]	1.11
CN1CCN2c3ncccc3Cc3ccccc3C2C1 (centres undefined) [Mirtazapine]	1.01
O=C(O[C@H]1CN2CCC1CC2)N1CCc2ccccc2[C@@H]1c1ccccc1 [Solifenacin succinate]	1.11
O=C1NC(=O)[C@@H](c2cn3c4c(cccc24)CCC3)[C@@H]1c1c[nH]c2ccccc12 [Tivantinib (ARQ 197)]	0.835
CC(C)n1c(/C=C/C(O)CC(O)CC(=O)O)c(-c2ccc(F)cc2)c2ccccc21 (centres undefined) [Fluvastatin Sodium]	1.14
CC[C@H]1[C@@H](O)[C@@H]2[C@H](CC[C@]3(C)[C@@H]([C@H](C)CCC(=O)O)CC[C@@H]23)[C@@]2(C)CC[C@@H](O)C[C@@H]12 [Obeticholic Acid]	1.12
COc1ccc(-c2ccc3c(N4CCOCC4)nc(N4C[C@@H](C)O[C@@H](C)C4)nc3n2)cc1CO	0.773
CNc1ncnc2c1ncn2[C@@H]1O[C@H](CO)[C@@H](O)[C@H]1O [N6-methyladenosine (m6A)]	1.21
COc1nc(N)nc2c1ncn2[C@@H]1O[C@H](CO)[C@@H](O)[C@@H]1O [Nelarabine]	1.17
COc1ccc(C[C@H](N)C(=O)N[C@H]2[C@@H](O)[C@H](n3cnc4c(N(C)C)ncnc43)O[C@@H]2CO)cc1 [Puromycin 2HCl]	0.0197
S=C(NCc1ccc2c(c1)OCO2)N1CCN(c2ncnc3c2oc2ccccc23)CC1 [Amuvatinib (MP-470)]	1.03
Cc1cnc(Nc2ccc(N3CCN(C)CC3)cc2)nc1Nc1cccc(S(=O)(=O)NC(C)(C)C)c1	0.281
C=CC(=O)Nc1cccc(Sc2nc(Nc3ccc(N4CCN(C)CC4)cc3)ncc2Cl)c1	0.747
C=CCn1c(=O)c2cnc(Nc3ccc(N4CCN(C)CC4)cc3)nc2n1-c1cccc(C(C)(C)O)n1	0.144
C=CC(=O)Nc1ccc2ncnc(Nc3ccc(OCc4cccc(F)c4)c(Cl)c3)c2c1	0.775
CCCc1ccc(OCC(=O)N(Cc2nc(-c3cccnc3)no2)C(C)C)cc1	1.16
C#C[C@]1(O)CC[C@H]2[C@@H]3CCC4=CC(=O)CC[C@@H]4[C@H]3CC[C@@]21C [Norethindrone]	1.06
CC1(C)S[C@@H]2[C@H](NC(=O)[C@H](N)c3ccccc3)C(=O)N2[C@H]1C(=O)O [Ampicillin sodium]	1.16
CC1(C)S[C@@H]2[C@H](NC(=O)[C@H](N)c3ccccc3)C(=O)N2[C@H]1C(=O)O [Ampicillin Trihydrate]	1.08
OCc1c[nH]c2ccccc12 [Indole-3-carbinol]	1.11
O=C(/C=C/c1ccc(CN(CCO)CCc2c[nH]c3ccccc23)cc1)NO [LAQ824 (Dacinostat)]	0.11
O=C(O)CCCc1c[nH]c2ccccc12 [3-Indolebutyric acid (IBA)]	1.07
OC[C@H]1O[C@H](O[C@]2(CCl)O[C@H](CCl)[C@@H](O)[C@@H]2O)[C@H](O)[C@@H](O)[C@H]1Cl [Sucralose]	1.05
CN1CCC(CNc2ccc3ncc(-c4cccc(OC(F)(F)F)c4)n3n2)CC1 [SGI-1776 free base]	0.976
